Several values for one entry are separate records, joined by “and”; a condition that tells them apart may be missing. Equal values may be shown once. Records with an inconclusive call do not appear. Where a structure was tested more than once in an assay, its records may differ in their call. Activity calls are given as the source filed them. Unless noted, calls follow the shape of the full dose curve.
Tests used:
[1] = Nuclear factor erythroid 2-related factor 2/antioxidant responsive element (Nrf2/ARE) small molecule agonists: qHTS cell viability counter screen in human keratinocytes (AID 1919968; active = well fitted curve in the direction sought with a large enough effect in the repeat runs; an effect the other way counts as inactive or inconclusive; also: nearly all actives have a fitted effect of over 55% in size)
Summary of the method: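 KeratinoSens cells (HaCaT keratinocytes stably carrying an ARE-luciferase reporter) were seeded at 1,500 cells/well and rested 5 h at 37 C/5% CO2. They were then exposed to compounds in DMSO for 23 h. Viability was read by CellTiter-Fluor fluorescence after 1 h.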

[2] = Nuclear factor erythroid 2-related factor 2/antioxidant responsive element (Nrf2/ARE) small molecule agonists: luciferase reporter gene qHTS assay in human keratinocytes (AID 1919969); also: nearly all actives have a fitted effect of over 35% in size; also: potency is read from the fitted curve at half-maximal effect
[3] = molecular target: KiSS-1 receptor (Homo sapiens) (UniProt Q969F8); assay: Human kisspeptin (KISS1R) small molecule agonists, calcium flux assay in KISS1R-HEK293 cells (AID 1920064; active = well fitted curve in the direction sought with a large enough effect in the repeat runs; an effect the other way counts as inactive or inconclusive)
KiSS-1 receptor (Homo sapiens), sequence (Q969F8 whole entry, looked up): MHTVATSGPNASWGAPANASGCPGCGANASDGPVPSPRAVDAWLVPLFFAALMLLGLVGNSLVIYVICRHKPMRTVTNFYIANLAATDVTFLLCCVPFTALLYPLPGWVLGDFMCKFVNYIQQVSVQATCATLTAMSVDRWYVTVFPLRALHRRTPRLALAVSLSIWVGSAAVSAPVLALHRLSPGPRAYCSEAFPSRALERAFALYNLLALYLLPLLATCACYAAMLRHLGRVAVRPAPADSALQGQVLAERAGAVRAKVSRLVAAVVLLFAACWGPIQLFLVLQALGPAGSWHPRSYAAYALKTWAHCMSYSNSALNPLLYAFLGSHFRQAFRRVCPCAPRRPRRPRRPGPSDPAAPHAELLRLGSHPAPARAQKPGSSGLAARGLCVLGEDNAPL
Summary of the method: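 HEK293 cells stably expressing human KISS1R were plated 18 h at 37 °C, loaded with calcium dye for 1 h at 37 °C, then given compound by pin tool. Fluorescence (Ex/Em 480/540) was read kinetically for 3 min.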

[4] = G protein-coupled receptor (GPCR) small molecule agonists, calcium flux assay: HEK293 wild type cell line counter screen (AID 1920065)
Summary of the method: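 Cells were plated and cultured 18 h at 37 C/5% CO2, then loaded with calcium dye for 1 h at 37 C. Compounds in DMSO were pin-transferred in agonist mode, and fluorescence (Ex/Em 480/540) was read kinetically for 3 min at 1 s intervals.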

[5] = p53 small molecule agonists, cell-based qHTS assay with human liver microsomes (AID 1963577)
Summary of the method: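 Fluorescence of the beta-lactamase reporter in p53RE-bla cells, detected with LiveBLAzer substrate (2 h, room temperature, dark), served as the read-out after 16 h compound exposure at 37 C with human liver microsomes and NADPH, each 0.5 mg/mL final.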

[6] = p53 small molecule agonists, cell-based qHTS assay with rat liver microsomes (AID 1963578)
Summary of the method: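 Cells carrying a p53 response element–beta-lactamase reporter were plated and rested 5 h, then dosed with compound in DMSO plus rat liver microsomes and NADPH, each at 0.5 mg/mL final. After 16 h at 37 C, LiveBLAzer substrate was added for 2 h.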

[7] = p53 small molecule agonists, cell-based qHTS assay with human liver microsomes: qHTS cell viability counter screen (AID 1963579); also: nearly all actives have a fitted effect of over 45% in size
Summary of the method: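 Cytotoxicity counter screen: p53RE-bla, 4,000 cells/well; 5 h settle, 37 C/5% CO2; cpd + HLM 0.5 mg/mL + NADPH 0.5 mg/mL (final); 16 h, 37 C; CellTiter-Glo, 30 min RT, luminescence.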

[8] = p53 small molecule agonists, cell-based qHTS assay with rat liver microsomes: qHTS cell viability counter screen (AID 1963580); also: nearly all actives have a fitted effect of over 45% in size
Summary of the method: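 p53RE-bla HCT-116 cells (4,000/well) rested 5 h at 37 C, then given Tox21 compounds in DMSO with rat liver microsomes (0.5 mg/mL final) plus NADPH (0.5 mg/mL final) for 16 h at 37 C. Viability read by CellTiter-Glo luminescence after 30 min at room temperature.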

[9] = p53 small molecule agonists, cell-based qHTS assay: qHTS cell viability counter screen (AID 1963581); also: nearly all actives have a fitted effect of over 45% in size
Summary of the method: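 p53RE-bla HCT-116 cells were exposed to compounds for 16 h at 37 C; after the beta-lactamase FRET read in the same wells, CellTiter-Glo was added and luminescence (intracellular ATP) read after 30 min at room temperature.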

[10] = p53 small molecule agonists, cell-based qHTS assay (AID 1963582; active = well fitted activation curve with a large enough effect in the signal ratio in the repeat runs, not every such curve was filed as active; the % refers to the signal ratio)
Summary of the method: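 p53RE-bla beta-lactamase reporter cells rested 5 h at 37 C/5% CO2, then received compounds in DMSO by pin transfer and were incubated 16 h at 37 C. LiveBLAzer B/G FRET substrate was loaded for 2 h at room temperature before fluorescence reading.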

[11] = molecular target: 5-hydroxytryptamine receptor 2A (Homo sapiens) (UniProt P28223); assay: 5-hydroxytryptamine receptor 2A (HTR2A) small molecule antagonists, cell-based qHTS assay (AID 1963586); also: nearly all actives have a fitted effect of over 45% in size
5-hydroxytryptamine receptor 2A (Homo sapiens), sequence (P28223 whole entry, looked up): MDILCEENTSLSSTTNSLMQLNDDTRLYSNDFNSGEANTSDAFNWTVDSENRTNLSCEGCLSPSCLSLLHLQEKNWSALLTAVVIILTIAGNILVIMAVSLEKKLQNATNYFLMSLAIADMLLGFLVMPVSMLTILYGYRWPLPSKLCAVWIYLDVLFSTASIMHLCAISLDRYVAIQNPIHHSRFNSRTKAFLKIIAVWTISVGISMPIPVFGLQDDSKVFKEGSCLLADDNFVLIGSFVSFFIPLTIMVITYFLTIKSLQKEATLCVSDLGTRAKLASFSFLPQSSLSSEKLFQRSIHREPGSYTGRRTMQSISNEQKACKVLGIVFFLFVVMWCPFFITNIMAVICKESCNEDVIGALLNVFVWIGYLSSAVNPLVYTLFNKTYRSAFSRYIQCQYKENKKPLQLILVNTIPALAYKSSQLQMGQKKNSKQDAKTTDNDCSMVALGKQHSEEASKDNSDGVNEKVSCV
Summary of the method: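 Antagonist-mode intracellular calcium assay: DOI (4 nM) added after 5 min compound pre-incubation at room temperature to dye-loaded HTR2A-CHO cells. Fluorescence followed for 3 min, sampled every second.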

[12] = molecular target: 5-hydroxytryptamine receptor 2A (Homo sapiens) (UniProt P28223); assay: 5-hydroxytryptamine receptor 2A (HTR2A) small molecule agonists, cell-based qHTS assay (AID 1963587); also: nearly all actives have a fitted effect of over 30% in size
Summary of the method: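 HTR2A-CHO cells, plated 18 h at 37 C/5% CO2, dye-loaded 1 h at 37 C; compounds in DMSO added by pin tool (agonist mode). Intracellular calcium flux read as kinetic fluorescence on FDSS over 2 min at 1 s intervals.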

[13] = molecular target: Muscarinic acetylcholine receptor M1 (Homo sapiens) (UniProt P11229); assay: Cholinergic receptor muscarinic 1 (CHRM1) small molecule antagonists, cell-based qHTS assay (AID 1963588); also: nearly all actives have a fitted effect of over 40% in size
Muscarinic acetylcholine receptor M1 (Homo sapiens), sequence (P11229 whole entry, looked up): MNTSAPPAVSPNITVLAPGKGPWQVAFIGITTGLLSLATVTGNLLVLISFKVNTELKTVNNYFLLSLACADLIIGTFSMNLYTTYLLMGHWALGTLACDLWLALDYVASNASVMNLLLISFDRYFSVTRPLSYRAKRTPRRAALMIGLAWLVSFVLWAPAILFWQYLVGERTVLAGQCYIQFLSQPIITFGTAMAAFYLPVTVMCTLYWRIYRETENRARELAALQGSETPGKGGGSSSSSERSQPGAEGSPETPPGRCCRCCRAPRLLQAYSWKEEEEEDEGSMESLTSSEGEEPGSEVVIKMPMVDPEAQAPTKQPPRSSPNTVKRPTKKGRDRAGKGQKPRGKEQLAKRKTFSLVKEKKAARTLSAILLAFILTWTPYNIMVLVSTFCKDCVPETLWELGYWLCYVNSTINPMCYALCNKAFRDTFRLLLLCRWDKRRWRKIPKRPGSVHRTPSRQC
Summary of the method: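 CHRM1-CHO calcium-flux assay, antagonist mode. Cells were seeded 18 h, dye-loaded 1 h at 37 C and given compound for 5 min at RT, then acetylcholine was added at 50nM. FDSS fluorescence was read 3 min; 15 concentrations, three runs.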

[14] = molecular target: Muscarinic acetylcholine receptor M1 (Homo sapiens) (UniProt P11229); assay: Cholinergic receptor muscarinic 1 (CHRM1) small molecule agonists, cell-based qHTS assay (AID 1963589); also: nearly all actives have a fitted effect of over 35% in size
Summary of the method: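 CHO cells stably expressing human CHRM1, seeded 18 h at 37 C/5% CO2, dye-loaded 1 h at 37 C, then given compound in agonist mode; intracellular calcium fluorescence read kinetically at 1 s intervals. Fifteen concentrations, three independent runs.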

[15] = cAMP Responsive Elements (CRE) small molecule agonists, cell-based qHTS assay (AID 1963590)
Summary of the method: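 CRE-bla HEK 293T cells in DMEM with 10% dialyzed FBS, NEAA, pyruvate and 25 mM HEPES were plated 18 h at 37 C/5% CO2, then exposed to compounds in DMSO for 3 h before LiveBLAzer B/G FRET substrate addition.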

[16] = cAMP Responsive Elements (CRE) small molecule antagonists, cell-based qHTS assay (AID 1963591; active = well fitted inhibition curve with a large enough effect in the signal ratio in the repeat runs, not every such curve was filed as active; the % refers to the signal ratio)
Summary of the method: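 CRE-bla HEK293T cells were plated 18 h at 37 °C/5% CO2, pinned with compound in DMSO, then stimulated with NKH477 at 0.25 uM final for 3 h. LiveBLAzer B/G FRET substrate was added and plates incubated 2 h at room temperature.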

[17] = molecular target: Beta-2 adrenergic receptor (Homo sapiens) (UniProt P07550); assay: Adrenergic beta2 receptor (ADRB2) small molecule antagonists, cell-based qHTS assay (AID 1963592); also: series mostly up to about 92 µM; nearly all actives have a fitted effect of over 50% in size
Beta-2 adrenergic receptor (Homo sapiens), sequence (P07550 whole entry, looked up): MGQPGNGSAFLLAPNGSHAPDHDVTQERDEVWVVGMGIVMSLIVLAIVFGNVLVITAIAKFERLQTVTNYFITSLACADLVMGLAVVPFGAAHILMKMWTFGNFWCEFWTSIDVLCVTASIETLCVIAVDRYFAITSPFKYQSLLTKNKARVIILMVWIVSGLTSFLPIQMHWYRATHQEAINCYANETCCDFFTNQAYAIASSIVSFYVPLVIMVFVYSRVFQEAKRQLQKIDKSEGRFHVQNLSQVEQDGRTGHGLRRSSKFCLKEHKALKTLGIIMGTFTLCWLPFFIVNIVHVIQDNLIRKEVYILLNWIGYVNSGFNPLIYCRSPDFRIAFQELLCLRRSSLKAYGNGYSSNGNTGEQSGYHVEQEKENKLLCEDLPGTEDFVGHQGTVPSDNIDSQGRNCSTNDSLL
Summary of the method: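 Cells (CHO, stable ADRB2 overexpression) incubated 18-20hr at 37C; compounds added from DMSO; agonist mix (1nM isoproterenol, 100uM IBMX, 25uM Ro-20-1724) added; 0.5hr RT; d2-cAMP and anti-cAMP-cryptate added; 1hr RT; 665/615 nm read.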

[18] = molecular target: Beta-2 adrenergic receptor (Homo sapiens) (UniProt P07550); assay: Adrenergic beta2 receptor (ADRB2) small molecule agonists, cell-based qHTS assay (AID 1963593);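 also: CHO cells stably overexpressing human ADRB2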
Summary of the method: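 CHO cells stably over-expressing ADRB2 were plated overnight at 37C, then dosed with compounds plus a stimulation mix containing 100uM IBMX and 25uM Ro-20-1724 for 0.5hr at room temperature. cAMP was measured by HTRF competition, 1hr.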

[19] = molecular target: D(2) dopamine receptor (Homo sapiens) (UniProt P14416); assay: Dopamine D2 receptor (DRD2) small molecule agonists, cell-based qHTS assay (AID 1963594); also: nearly all actives have a fitted effect of over 35% in size
D(2) dopamine receptor (Homo sapiens), sequence (P14416 whole entry, looked up): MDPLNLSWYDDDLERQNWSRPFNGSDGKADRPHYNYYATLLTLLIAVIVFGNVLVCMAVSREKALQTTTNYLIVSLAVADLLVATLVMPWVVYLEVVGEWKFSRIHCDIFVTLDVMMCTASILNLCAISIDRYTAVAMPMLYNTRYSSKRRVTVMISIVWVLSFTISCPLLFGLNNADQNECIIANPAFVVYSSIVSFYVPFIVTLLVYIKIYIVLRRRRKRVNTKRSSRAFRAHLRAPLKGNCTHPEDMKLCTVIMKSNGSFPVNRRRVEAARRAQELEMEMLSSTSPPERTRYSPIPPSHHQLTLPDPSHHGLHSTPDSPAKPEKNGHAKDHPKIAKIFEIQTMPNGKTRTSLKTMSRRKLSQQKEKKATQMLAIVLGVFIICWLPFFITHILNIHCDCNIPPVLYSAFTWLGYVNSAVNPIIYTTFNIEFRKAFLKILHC
Summary of the method: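 HEK293 cells stably expressing DRD2 were cultured 24 h at 37 C, then given Ro20-1724 (0.1 mM final) and compounds for 10 min at room temperature. NKH477 (200nM) was then added for 30 min. cAMP was read by HTRF.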

[20] = molecular target: D(2) dopamine receptor (Homo sapiens) (UniProt P14416); assay: Dopamine D2 receptor (DRD2) small molecule antagonists, cell-based qHTS assay (AID 1963595; active = well fitted inhibition curve with a large enough effect in the signal ratio in the repeat runs, with a control signal flat; the % refers to the signal ratio)
Summary of the method: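 Antagonism was scored as restored cAMP in HEK293-DRD2 cells. These cells were stimulated with 200 nM NKH477 and 12 nM quinpirole for 30 min at room temperature, in the presence of 0.1 mM Ro20-1724.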

Measured: Potency

CCOC(=O)c1ccc(OCCN2C[C@H](O)[C@@H](O)[C@H](O)[C@H]2CO)cc1
inactive: all assays above

C=CC(=O)OCCCCCCCC
not listed: [3] | [4] | [11] | [18]
inactive: all other assays above

CC(=O)OCC(=O)[C@@]1(O)CC[C@H]2[C@@H]3CCC4=CC(=O)C=C[C@]4(C)[C@H]3[C@@H](O)C[C@@]21C
not listed: [3] | [5] | [6] | [9] | [10] | [12] | [13] | [14]
inactive: all other assays above

CCOC(OCC)C(=O)c1ccccc1
not listed: [20]
inactive: all other assays above

COc1ccc(N)c(OC)c1
inactive and 68.6 µM (active): [2]
not listed: [17]
inactive: all other assays above

CC(=O)c1cc(C)oc1C
inactive: all assays above

CCCCC(CC)COCCC#N (stereo not drawn)
not listed: [3] | [4] | [7]
inactive: all other assays above

C=C[C@H]1CN2CC[C@H]1C[C@@H]2[C@@H](O)c1ccnc2ccc(OC)cc12
not listed: [3] | [5] | [6] | [10] | [12]
inactive: all other assays above
